Laboratory results reported in article PMC6212790, “How bacterial xenogeneic silencer rok distinguishes foreign from self DNA in its resident genome”.
In all, about 33,000 sequences were measured (“e-score”: median about -0.038, highest 2% from about 0.33 on). This excerpt belongs to a sample that is enriched for the highest values.

Target: T1, GST-Rok-C97-191 (Bacillus subtilis subsp. subtilis str. …, UniProt O34857 97-191)
T1 sequence: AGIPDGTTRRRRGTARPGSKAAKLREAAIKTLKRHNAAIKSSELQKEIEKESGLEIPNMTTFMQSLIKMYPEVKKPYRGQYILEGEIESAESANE
Experiment: protein binding microarray; Rok is a gene silencer of Bacillus subtilis; high values mean tight binding
Conditions: protein: recombinant; tags: GST (pTH5325, pDEST15-Magic modified); dsDNA, one strand shown
Summary of the method: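 Each has a 25-mer constant primer and a 35-mer variable part from a de Bruijn sequence of order 10, covering every non-palindromic 8-mer at least 32 times (palindromic 16). Preference for each 8-mer is given as a rank-based, unitless enrichment score (E-score). Its range runs from 0.5 (most favored) to −0.5 (most disfavored).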

Sequence	binding signal [E-score]
CACTACTG	0.0489
ATTTCTAG	0.366
CTGACATA	-0.188
CTACATAG	0.152
AAGGCAGC	0.0072
ATTTTCTC	0.255
ATCAACCA	-0.0125
GCTGGTTA	0.0982
CTAGTTCA	0.0257
GCTTCACA	-0.0519
GCCATTTA	-0.19
ATATACCA	0.344
ATTCTTGC	0.103
CGTCTGAA	-0.0845
AGTGGAAT	-0.0459
AACTAATT	0.344
AACTAGAA	0.363
TGACTACA	0.031
CTACTGAA	0.098
ATGATAGA	0.36
TGCCTAAA	-0.0357
CACCTAAA	0.0109
AGTTGAAC	-0.0218
CCTGAAAC	-0.0142
CCTGTCAG	-0.131
GTAATTTA	0.353

Sequence	binding signal [E-score]
AAGTAAAA	0.335
GATAGACC	0.022
AAGGAGCG	-0.2
ACTTTCTC	0.0481
CCCGAAAC	-0.179
AAATAGAA	0.36
AGTACTCA	-0.0984
AAATATAT	0.417
GCGTCCAA	-0.0249
CACTTGTA	0.238
TCAGAGCA	-0.143
GGTCCGAC	-0.143
AGTAAAGA	0.0717
CAATTTAC	0.357
AATCAGAC	-0.0483
AATCTAGC	0.234
AGGCCGGA	-0.102
CCGCAAAA	-0.142
GACAGGCA	-0.106
GATAATAC	0.21
CAACCCTG	-0.104
CGTGGTCA	-0.0431
CTATTATA	0.329
ATCTACCG	0.394
AGAAGACA	0.059
ATTTGCTG	-0.0116

Sequence	binding signal [E-score]
ACTAGTAC	0.393
CTGGAACC	-0.0259
GTACCTAA	0.155
GTTATGCA	0.256
CATAGTTC	0.168
CTCTACGA	0.107
ATACAAAG	0.17
AATATAAA	0.361
ATATAGAA	0.347
GAGTCCTA	-0.119
CATCTACA	0.0976
ATGTAGGA	0.201
AGAACTGG	-0.0864
TACAAATA	0.359
ACTAAACT	0.244
ATACATAA	0.273
TAATATTA	0.287
GTCTACAA	-0.0759
GGTAGAAA	0.465
ATAAATAC	0.287
TATAGATA	0.368
AGAATTTG	0.161
AAGGTAGA	0.246
AAACTAGA	0.354
CTATTATC	0.211
ACTCTTTA	0.0447

Sequence	binding signal [E-score]
ATTACCTC	0.136
ATACACAT	0.214
CATTAGTA	0.26
GTTAAAAC	0.0593
ATAGTAAC	0.28
GAGTGAAC	0.0307
GTAGTAAA	0.338
GTACCAGA	0.0231
CACATGCA	0.206
ACCTAAAA	0.295
AAGCACAA	0.035
CGCATGAC	-0.0389
TAGTACTA	0.402
CCCACCTA	-0.0708
GGCAGTTA	0.0872
CATGGTTA	0.0882
TACTAGGA	0.115
GATAACGA	0.0698
AGTAATTG	0.31
AAATTAAA	0.205
AATAATAG	0.405
CTCGGGAC	-0.0122
GTTCTACA	0.247
AACTACTC	0.363
AATGTACT	0.296
GAATTCTA	0.363

Sequence	binding signal [E-score]
ACTGCGCG	-0.0406
CAAATATA	0.346
CCTTAGGA	0.047
GTATAGTA	0.25
CAGTAACA	0.114
AGCTTCTG	-0.0648
AGCTTTGA	0.0387
CGTAGTTA	0.199
CTAGAAAG	0.113
ATTATACC	0.228
AATTTTAC	0.384
CCAACTGA	-0.0233
ACTAATAG	0.292
AGACATTA	0.0762
ATGGTAGC	0.35
AGGAACCA	0.128
AGAAATAC	0.311
CTTATTAA	0.117
GGTCTGCA	-0.0588
ACGCCTTA	0.073
ATATTTAC	0.375
AAGGAAGC	-0.125
AAAGTTCT	0.145
CTTTCTTC	0.0829
CGATGTCA	-0.131
CAGACGCA	-0.191

Sequence	binding signal [E-score]
GTATTCGA	0.15
ATAATACC	0.197
AAAAAACA	0.19
AAACTATC	0.36
ACCTACAT	0.227
CAGTTATA	0.187
CAGCATGA	-0.0331
GCGGGAGA	-0.111
AAAACTAA	0.255
AAATAGTT	0.406
AAATACAT	0.359
ATAAATTA	0.259
ATTAAACG	0.0877
ACTAGAAC	0.255
ACGTCCTG	-0.0421
CGACTATC	-0.0118
CCGACGTA	-0.0042
ACGTGGCA	-0.0377
AGAGTAGA	0.143
AGAGGCAA	-0.195
GTTCAGCA	0.0486
AAACAGCC	-0.174
ACTAACTG	0.16
TTACTGAA	0.144
ACGGACCA	-0.109
CTGTGAGA	-0.127

Sequence	binding signal [E-score]
CGTCCTTA	0.175
AAGATACA	0.151
TCCTGCGA	-0.149
ACGCGCTC	-0.0411
CCTACCAC	0.251
AGTTACAT	0.342
CGCGCTAA	0.329
CATATCTC	0.0436
CCACTCTC	-0.129
ACGCGGGA	-0.0896
TAGATCAA	0.156
GCAACATA	0.217
CAAGAACC	-0.0441
ATCTACTC	0.206
ATGAAAGC	-0.0998
GAATGCAA	-0.0262
CCTATCTA	0.319
CACTACAA	0.173
ATGTACCA	0.335
CGATCTAG	0.26
AATCCTTA	0.107
ATTTAGTA	0.4
ATATATCA	0.396
GGGTAATA	0.272
AATTCCTA	0.155
TAAACTAA	0.234

Sequence	binding signal [E-score]
CCAACTAA	0.16
ACCTGGCA	-0.0345
AATGTAAT	0.398
TTAAAAAA	-0.0566
GCGGCAGA	-0.0665
ATACTAAC	0.103
CAAGTAGA	0.303
ACCGGTAG	0.335
AGCGTACC	-0.188
AGGAGACG	-0.19
ACCTACTG	0.238
AAAGCGAG	-0.169
ACCTCCCG	-0.064
ACTCAGGC	-0.123
CTCTTTCC	-0.0674
GTGTATTA	0.11
GCTCGAGC	-0.176
AAATTATT	0.296
GAGGTAGC	-0.122
CGGAGACG	-0.133
TTCAACAA	0.0826
ACACTAGA	0.179
CAAATATC	0.231
GAATACTA	0.209
CAAAGAAC	0.232
CTATAAAA	0.229

Sequence	binding signal [E-score]
GTCTGACA	-0.163
GCAGGGGA	-0.184
CAGTTATG	0.0833
ATTACCTA	0.337
AGCAATTA	0.303
TCCGGAGA	-0.0285
AGCTACAT	0.368
TCACTACA	-0.0801
AACTGAGC	0.0188
AGAGCTAA	0.148
ACATATAG	0.206
GATTTGCC	-0.0374
TAGTAGGA	0.252
GAACGTTC	0.053
AAATCCCA	0.123
GGTAGTCA	0.192
CTTAGTTA	0.189
CGTTGGAG	-0.19
AACAAGTA	0.371
GATTTGTA	0.176
AATTAGTA	0.408
CATATGAA	-0.0194
ATTGATAG	0.348
CGATTATA	0.261
AGCTCGTC	-0.149
AATGGTAT	0.328

Sequence	binding signal [E-score]
TACATACA	0.253
GAGTAATA	0.182
ATTATTCA	0.199
CATATAAA	0.138
CAGGGCCA	-0.145
ACTATTAT	0.364
ATAGTATC	0.278
CTAGATTA	0.312
GTCTACCA	0.15
CATCTATC	0.201
AGTTCTAG	0.236
TAATAAAA	0.344
AACCAATT	0.204
CATCCATC	-0.0668
ATACATAG	0.371
CGGTAGAA	0.411
TCAGCCGA	-0.0187
CACTGACG	0.009
GATAGTTA	0.373
ATTATATC	0.384
AATACAAA	0.313
AGGTTCAC	-0.111
AGTAATAG	0.355
GAAAACTC	-0.0271
TGGAGGAA	-0.00731
CATGTCAA	-0.0291

Sequence	binding signal [E-score]
GGCTATCA	-0.0497
CCTATTAG	0.16
AATCCGAA	0.0539
CATATAGC	0.127
TAGTAAAA	0.37
AGAGGTTG	-0.0137
GACCGCTA	0.0642
AAATACAG	0.123
CATTTGCA	0.157
CTAGTACA	0.265
ATAGAAAT	0.381
AATATACG	0.225
AGTAAAAG	0.267
GAACTAGA	0.335
GAACTATA	0.29
CAGTAATC	-0.0737
CGTACGTA	0.05
ATCTACAT	0.342
GGAGGAAC	-0.069
TAAAAATA	0.351
AAGTGCGG	0.009
GCTGCTAC	0.0824
AAAAGCAA	0.148
AACGCAAA	-0.043
GATCTATA	0.305
ACATTCGA	0.071

Sequence	binding signal [E-score]
AGTAATTC	0.273
ATAGGTAG	0.358
ATACTATC	0.359
GAGATAGA	0.15
GCATCCGC	-0.147
AGGCCAAT	-0.176
ATGTAGTG	0.163
CATAATAG	0.136
AAATCTAC	0.441
ATATACAG	0.317
GCGATATA	0.282
AATAGGGT	0.0409
GCGGACGA	-0.188
CTACCTAC	0.376
AACTACAA	0.348
TAAATGCA	0.289
TAAAGTCA	-0.0164
AACAATGA	0.0026
CGAAATTA	0.31
CAGCAGGA	-0.178
CGATGACC	-0.125
CTTCTACC	0.348
ATGTAGTC	0.156
TGGGACAA	-0.0222
CAATACCG	0.121
AGATAGAG	0.128

Sequence	binding signal [E-score]
ATAACTAG	0.232
GTACTAAA	0.329
TATTTAGA	0.0799
ATGGTATA	0.353
TGATATAA	0.309
GTATATAC	0.43
GAAAGATA	0.329
AAAATTTA	0.282
ATATTATG	0.0424
AGTACAAG	0.247
AACATACT	0.0962
GATATAGC	0.0553
AGGTAGTC	0.0784
CCTAGCTA	0.144
ACATGTTA	0.144
AAAAACTT	-0.191
CCATCAGA	-0.0159
GGCTTCTA	0.11
GTAGAAAC	0.435
CCTATTAC	0.247
AGATATCC	0.00982
CCTTCTAC	0.235
CTAAACTC	0.0554
AGTAGAAT	0.422
GTCGTAAC	0.0491
CTACTAAG	0.261

Sequence	binding signal [E-score]
TACTACTA	0.44
CCTTATAA	0.0808
ATTTTCTA	0.379
ACCCTTAT	0.126
ACACGTGT	0.00499
AATCGTCG	-0.0319
TAAATAAA	0.162
AAAATGCA	0.153
CGTAAATA	0.254
ATATATCC	0.268
GAAACTTC	0.204
AGTAATAA	0.238
TACTGGCA	0.0047
CGTCGAAA	0.106
ACGCACCA	-0.186
GGTAGTGA	0.144
